“And” between values parts separate entries of the source, which are not always exact repeats. Equal entries are not always repeated. Inconclusive results are not listed. The source made the active and inactive calls.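 The calls were made as follows, unless noted: active = normalized viability below 100% at a tested concentration; inactive = the rest.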

By AC50 is commonly meant the concentration giving half of the maximal activity seen. For orientation: viability means a read-out of living cells in per cent, often relative to untreated cells.

The nature of assay [1]: SU-DIPG-VI glioma cell viability, MIPE4.0 library, CellTiter-Glo luminescence, qHTS (AID 1347066; cut-off not given, nearly all actives have AC50 up to about 30 µM;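 also: cells exposed to compound for 48 hours before readout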). Conditions: CellTiter-Glo ATP luminescence.
A short description of assay [2]: JHH-DIPG-1 glioma cell viability, MIPE5.0 library, CellTiter-Glo luminescence, qHTS (AID 1347067; cut-off not given, nearly all actives have AC50 up to about 26 µM;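 also: cells exposed to compound for 48 hours before readout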). Conditions: JHH-DIPG-1 glioma viability, CellTiter-Glo ATP luminescence.
The nature of assay [3]: SU-DIPG-XXV glioma cell viability, MIPE5.0 library, qHTS (AID 1347068; cut-off not given, nearly all actives have IC50 up to about 30 µM). On the technique in general: qHTS replaces the single test concentration by a dilution series.
A short description of assay [4]: sensitizers of A549 cells to miR-34 induction, primary screen, imaging, A549 dox-inducible miR-34, nuclei and caspase counts (AID 1347080;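 active = compounds whose cell count with miR-34 switched on is under 0.7 times the count with it off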). Conditions: A549 miR-34 inducible, Hoechst nuclei count, 48 h.
Assay [5] is described as follows: survival rescue of mitochondrial mutant cells in low glucose, primary screen, MELAS cybrids, Rieske KO mouse fibroblasts, CellTiter-Glo (AID 1508586;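 active = mean z-score across replicates of 1.96 or higher in either the MELAS or the Rieske mutant cell line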;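 also: z relative to plate mean and SD of compound and empty wells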).
For assay [6], the target named is NAD(+) hydrolase SARM1 (Homo sapiens) (UniProt Q6SZW1). Put plainly: SARM1 TIR NADase inhibitors, cell lysate, NAD-Glo luminescence (AID 1508614;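 active = compound whose remaining NAD level is above about 45 nM, limit read from the data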;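 also: higher remaining NAD means stronger inhibition of SARM1 NADase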). Conditions: SAM-TIR HEK293T lysate NADase, at 1 µM, stronger effect = higher value.
Chain of NAD(+) hydrolase SARM1 (Homo sapiens) (Q6SZW1 whole entry, looked up): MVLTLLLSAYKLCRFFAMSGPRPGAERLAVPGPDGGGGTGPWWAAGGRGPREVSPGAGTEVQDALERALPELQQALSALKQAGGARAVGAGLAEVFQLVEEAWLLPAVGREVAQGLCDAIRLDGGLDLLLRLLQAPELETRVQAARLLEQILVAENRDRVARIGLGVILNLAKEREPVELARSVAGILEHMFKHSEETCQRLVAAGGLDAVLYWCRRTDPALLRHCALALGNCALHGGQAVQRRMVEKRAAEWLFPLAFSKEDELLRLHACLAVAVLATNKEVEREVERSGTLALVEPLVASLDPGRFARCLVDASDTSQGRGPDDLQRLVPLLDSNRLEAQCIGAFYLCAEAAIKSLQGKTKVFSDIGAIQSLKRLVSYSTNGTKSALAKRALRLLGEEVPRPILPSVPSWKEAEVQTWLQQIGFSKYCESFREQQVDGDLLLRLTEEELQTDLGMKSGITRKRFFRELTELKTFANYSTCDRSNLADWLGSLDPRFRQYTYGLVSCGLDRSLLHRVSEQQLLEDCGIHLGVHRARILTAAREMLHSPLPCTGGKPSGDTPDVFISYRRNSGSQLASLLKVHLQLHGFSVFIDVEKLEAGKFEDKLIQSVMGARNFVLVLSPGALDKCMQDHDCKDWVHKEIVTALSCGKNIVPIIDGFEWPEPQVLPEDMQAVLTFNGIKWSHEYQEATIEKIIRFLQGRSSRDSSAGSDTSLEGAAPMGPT
A short description of assay [7]: viability rescue of complex I mutant cybrids, primary screen, cell-based, galactose medium, ATP luminescence (AID 1645843;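 active = z-score of at least 1.8 in each of two replicates, scored against plate mean and spread of sample wells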;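 also: positive z means more ATP and so rescue of galactose-driven cybrid death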). The note with it: complex I mutant cybrid cells, 72 h, stronger effect = higher value.
A short description of assay [8]: viability loss in pontine glioma line – cell-based, SU-DIPG-XXV, MIPE5.0, CellTiter-Glo, qHTS, dose response (AID 1347065; cut-off not given, nearly all actives have AC50 up to about 26 µM;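 also: cells exposed to compound for 48 hours before ATP readout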). The note with it: CellTiter-Glo ATP luminescence. For orientation: In ATP-based viability assays light output follows the ATP content of the culture.
The target of assay [9] is Mitogen-activated protein kinase 7 (Homo sapiens) (UniProt Q13164). Description: ERK5 transactivation activators in reporter cells, primary screen, cell-based, HTS (AID 1508626;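 active = luciferase signal above three times the same-plate solvent-only control wells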;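 also: luciferase driven by Gal4-ERK5 fusion binding five Gal4 sites before minimal TATA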). Conditions: HeLa Gal4-ERK5 transactivation, 18 h, at 5 µM, stronger effect = higher value.
Chain of Mitogen-activated protein kinase 7 (Homo sapiens) (Q13164 whole entry, looked up, the tested form may be a part): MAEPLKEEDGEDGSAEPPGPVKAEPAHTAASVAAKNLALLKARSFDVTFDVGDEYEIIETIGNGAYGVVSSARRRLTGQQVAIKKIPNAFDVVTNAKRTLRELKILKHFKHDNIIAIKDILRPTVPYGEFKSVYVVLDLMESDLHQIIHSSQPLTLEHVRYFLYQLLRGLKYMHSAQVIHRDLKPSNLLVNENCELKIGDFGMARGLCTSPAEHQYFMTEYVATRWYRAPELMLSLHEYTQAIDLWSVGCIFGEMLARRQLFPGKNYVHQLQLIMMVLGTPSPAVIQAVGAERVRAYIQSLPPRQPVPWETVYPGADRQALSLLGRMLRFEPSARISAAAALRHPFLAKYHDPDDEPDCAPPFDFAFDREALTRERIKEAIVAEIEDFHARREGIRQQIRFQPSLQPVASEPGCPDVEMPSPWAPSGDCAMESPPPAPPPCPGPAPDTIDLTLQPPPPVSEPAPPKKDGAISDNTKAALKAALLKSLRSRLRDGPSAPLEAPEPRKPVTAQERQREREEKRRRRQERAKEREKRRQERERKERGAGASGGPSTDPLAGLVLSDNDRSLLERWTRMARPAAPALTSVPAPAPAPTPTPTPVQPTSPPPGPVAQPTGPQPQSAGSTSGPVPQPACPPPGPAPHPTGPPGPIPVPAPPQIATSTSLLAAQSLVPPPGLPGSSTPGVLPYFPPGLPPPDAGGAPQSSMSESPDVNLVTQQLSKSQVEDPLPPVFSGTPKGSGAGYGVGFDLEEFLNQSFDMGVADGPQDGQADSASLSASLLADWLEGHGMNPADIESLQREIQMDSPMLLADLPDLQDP
Assay [10] can be described thus: modifiers of HSF1 nuclear foci, imaging, Selleck Cancer Library (AID 1347162; in the data active = plate-normalised HSF1 focus index below about 0.46). Conditions: human cells, at 10 µM; SSMD: measured here: HSF1 foci SSMD mean; cell count: measured here: cell number; plate-normalised HSF1 focus index: stronger effect = lower value.
The nature of assay [11]: ovarian cancer cell viability with rucaparib, profiling panel, oncology-focused library, rucaparib conditional (AID 1508598). Conditions: patient-derived ovarian cancer cells, CellTiter-Glo viability, 144 h, stronger effect = lower value.
The mark [12] stands for this setting: stronger effect = lower value, cell number ratio, induced over uninduced.
Setting [13] is: measured here: relative caspase fold change +Dox/-Dox.
[14] abbreviates: measured here: total cells with miR-34 induction, stronger effect = lower value.
Setting [15] is: measured here: total cells without miR-34 induction.
[16] abbreviates: MELAS cybrid survival, CellTiter-Glo 48 h, stronger effect = higher value.
Setting [17] is: Rieske KO mouse fibroblast survival, CellTiter-Glo 72 h.

On to `CC(C)(C)NC(=O)[C@H]1CC[C@H]2[C@@H]3CC[C@H]4NC(=O)C=C[C@]4(C)[C@H]3CC[C@]12C`, for which the compound was called inactive in [1], in [2] and in assay [3]. For the same compound, the fold change was 0.927 (inactive) and 0.774 (inactive) in assay [4] (setting [12]); 1.11 and 2.31 in [4] (setting [13]). Besides, the cell count in assay [4] (setting [14]) is 8640 and 8130; in assay [4] (setting [15]), 9320 and 10500. Further, the z-score is 0.136 (inactive) and 0.187 (inactive) in assay [5] (setting [16]); 0.621 and 0.926 in [5] (setting [17]); 0.465 (inactive) in assay [7]. Besides, the remaining NAD in [6] is 10 nM (inactive).

Turning to `Cc1nnc(NS(=O)(=O)c2ccc(N)cc2)s1`, the result in assay [8] and in assay [2] was inactive. Besides, the fold change in assay [4] (setting [12]) is 0.854 (inactive) and 0.859 (inactive) and 0.853 (inactive); in assay [4] (setting [13]), 1.13 and 0.759 and 2.93. Moreover, the cell count in [4] (setting [14]) was 8770 and 7900 and 10600; in [4] (setting [15]) it was 10300 and 9200 and 12500. In addition, the z-score in [5] (setting [16]) is -0.255 (inactive) and -1.45 (inactive); in assay [5] (setting [17]) it was 0.469 and 0.621. Also, the remaining NAD in [6] is 10 nM (inactive). Moreover, in assay [9], the luciferase signal was 184 AU (inactive).

For the compound `CCc1c2c(nc3ccc(OC(=O)N4CCC(N5CCCCC5)CC4)cc13)-c1cc3c(c(=O)n1C2)COC(=O)[C@]3(O)CC`, in assay [1], the result was inactive. Besides, the AC50 in [2] was 23.5 µM (active). Moreover, the fold change in assay [4] (setting [12]) is 0.732 (inactive) and 1.02 (inactive) and 1.1 (inactive); in assay [4] (setting [13]), 1.79 and 1.27 and 1.62. Further, the cell count in assay [4] (setting [14]) was 1660 and 2170 and 2350; in [4] (setting [15]), 2270 and 2120 and 2140; in assay [10], 7510. This compound showed an SSMD in assay [10] of -0.515. In addition, in [10], the plate-normalised HSF1 focus index is 0.983 (inactive). Further, the z-score in assay [5] (setting [16]) is -0.914 (inactive) and -2.14 (inactive); in assay [5] (setting [17]), -0.882 and -1.55; in [7], -1.4 (inactive) and -0.58 (inactive). In addition, the viability was 118% (inactive) in assay [11] (at 0.000305 µM, OCI-C5x cells, with rucaparib 10 µM, 100% = cells with rucaparib alone); 117% (inactive) in assay [11] (at 0.000305 µM, OCI-C5x cells, without rucaparib); 102% (inactive) in [11] (at 0.000305 µM, OCI-P5x cells, with rucaparib 20 µM, 100% = cells with rucaparib alone); 105% (inactive) in assay [11] (at 0.000305 µM, OCI-P5x cells, without rucaparib); 121% (inactive) in assay [11] (at 0.00122 µM, OCI-C5x cells, with rucaparib 10 µM, 100% = cells with rucaparib alone); 124% (inactive) in [11] (at 0.00122 µM, OCI-C5x cells, without rucaparib). Moreover, the viability was 104% (inactive) in assay [11] (at 0.00122 µM, OCI-P5x cells, with rucaparib 20 µM, 100% = cells with rucaparib alone); 105% (inactive) in assay [11] (at 0.00122 µM, OCI-P5x cells, without rucaparib); 107% (inactive) in [11] (at 0.00488 µM, OCI-C5x cells, with rucaparib 10 µM, 100% = cells with rucaparib alone); 112% (inactive) in assay [11] (at 0.00488 µM, OCI-C5x cells, without rucaparib); 108% (inactive) in [11] (at 0.00488 µM, OCI-P5x cells, with rucaparib 20 µM, 100% = cells with rucaparib alone); 106% (inactive) in assay [11] (at 0.00488 µM, OCI-P5x cells, without rucaparib). For the same compound, the viability in assay [11] (at 0.0195 µM, OCI-C5x cells, with rucaparib 10 µM, 100% = cells with rucaparib alone) was 115% (inactive); in [11] (at 0.0195 µM, OCI-C5x cells, without rucaparib), 124% (inactive); in [11] (at 0.0195 µM, OCI-P5x cells, with rucaparib 20 µM, 100% = cells with rucaparib alone), 101% (inactive); in assay [11] (at 0.0195 µM, OCI-P5x cells, without rucaparib) it was 105% (inactive); in assay [11] (at 0.0781 µM, OCI-C5x cells, with rucaparib 10 µM, 100% = cells with rucaparib alone), 115% (inactive); in assay [11] (at 0.0781 µM, OCI-C5x cells, without rucaparib), 109% (inactive). In addition, the viability in [11] (at 0.0781 µM, OCI-P5x cells, with rucaparib 20 µM, 100% = cells with rucaparib alone) is 89.3% (active); in [11] (at 0.0781 µM, OCI-P5x cells, without rucaparib), 102% (inactive); in assay [11] (at 0.313 µM, OCI-C5x cells, with rucaparib 10 µM, 100% = cells with rucaparib alone), 94% (active); in assay [11] (at 0.313 µM, OCI-C5x cells, without rucaparib) it was 106% (inactive); in assay [11] (at 0.313 µM, OCI-P5x cells, with rucaparib 20 µM, 100% = cells with rucaparib alone), 81.1% (active); in assay [11] (at 0.313 µM, OCI-P5x cells, without rucaparib) it was 89.6% (active). Also, the viability in [11] (at 1.25 µM, OCI-C5x cells, with rucaparib 10 µM, 100% = cells with rucaparib alone) is 70.2% (active); in assay [11] (at 1.25 µM, OCI-C5x cells, without rucaparib), 87% (active); in assay [11] (at 1.25 µM, OCI-P5x cells, with rucaparib 20 µM, 100% = cells with rucaparib alone), 64.9% (active); in assay [11] (at 1.25 µM, OCI-P5x cells, without rucaparib), 57.1% (active); in [11] (at 5 µM, OCI-C5x cells, with rucaparib 10 µM, 100% = cells with rucaparib alone), 50.5% (active); in [11] (at 5 µM, OCI-C5x cells, without rucaparib), 36.9% (active). In addition, the viability in assay [11] (at 5 µM, OCI-P5x cells, with rucaparib 20 µM, 100% = cells with rucaparib alone) is 34.4% (active); in assay [11] (at 5 µM, OCI-P5x cells, without rucaparib), 21.1% (active). In assay [6], the remaining NAD is 10 nM (inactive).

Values taken from PubChem BioAssay.
